This note sets out measurements from PubChem BioAssay (Tox21).

Each structure is given as a SMILES string. Several values for one entry are separate records, joined by “and”; a condition that tells them apart may be missing. Identical values can stand only once. Records with an inconclusive call do not appear. The source holds several records for some structures; these can differ, active in one and inactive in another. Activity calls are given as the source filed them. The call rests on the fitted dose curve; in most records, active means well fitted cell-killing curve with a large enough effect in the repeat runs; inconclusive means weak or mixed curves, or effect the other way; inactive means no such curve, though single readings can be large or run the other way.
On the % scale 0 is the no-effect control and ±100 the full control effect; potency means the concentration at half of the fitted maximal effect.

The nature of the experiment: qHTS assay for identifying genotoxic compounds that show differential cytotoxicity against isogenic chicken DT40 cell lines with known DNA damage response pathways - Rev3 mutant cell line (AID 743014). Further: nearly all actives have a fitted effect of over 55% in size. To be noted: chicken DT40 Rev3-/- viability, CellTiter-Glo, 40 h; series mostly up to 68.4 µM; activity, negative = cytotoxicity: at the top concentration. An excerpt:
National Center for Advancing Translational Sciences [NCATS]
NIH Chemical Genomics Center [NCGC]
U.S. Environmental Protection Agency [EPA]
National Institutes of Environmental Health Sciences [NIEHS]
National Toxicology Program [NTP]
U.S. Food and Drug Administration [FDA]
DNA repair pathways play a critical role in cellular homeostasis by repairing DNA damage induced by endogenous processes and xenobiotics. Isogenic chicken DT40 cell lines deficient in different DNA repair pathways can be used to identify genotoxic compounds and aid in characterizing the nature of the DNA damage induced. Two DNA repair-deficient cell lines with disrupted genes, Rad54/Ku70 or Rev3, were used to screen the Tox21 10K compound library. Possible genotoxicity was based on the presence of a significant increase in cytotoxicity in one or more of the DNA repair-deficient cell lines compared to that observed in the parental DNA repair-proficient cell line. CellTiter Glo viability assay (Promega, Madison, WI) was used to measure cell viability in these cells after compound treatment. This assay includes the data from the Rev3 mutant cell line.
Tox21 Assay Protocol Summary:
300 DT40 mutant cells in 5 uL/well were dispensed into white, solid-bottom 1536-well plates using a Multidrop Combi (ThermoFisher Scientific, Waltham, MA) dispenser. After the assay plates were incubated at 37 C/5% CO2 for approximately 0.5 hour, 23 nL of compounds dissolved in DMSO, positive controls or DMSO only was transferred into the assay plate by a pintool work station (Kalypsys, San Diego, CA). The assay plates were incubated at 37 C/5% CO2 for 40 hours. After 5 uL per well of CellTiter-Glo reagent was added into each well of the assay plates, the plates were incubated for 30 min at room temperature and the luminescence intensity of the plates was measured using a ViewLux (PerkinElmer, Shelton, CT) plate reader.
(In qHTS, concentration-response curves come from the screen itself.)
Consider `O=C(c1ccccc1)c1ccccc1O`, for which the Potency result is “inactive”. Consider `c1ccncc1`, for which the Potency result was “inactive”. Take `CCCCC(CC)COP(=O)(OCC(CC)CCCC)OCC(CC)CCCC` (stereo not given): the “activity, negative = cytotoxicity” value was -0.791% [at 95 µM] (inactive). For `CCC(C)c1ccccc1O` (stereo not given), the Potency entry was “inactive”.

For the compound `Cc1ccc(C(=O)c2cc(O)c(O)c([N+](=O)[O-])c2)cc1`, the Potency result is “inactive and 68.6 µM (active)”. `COC(=O)c1ccccc1`: the Potency result is “inactive”. For `COc1ccccc1/C=C/C=O`, the Potency is 62.8 µM (active). Regarding `CCCc1c(OCCCCc2nn[nH]n2)ccc(C(C)=O)c1O`, the Potency is 29.8 µM (active) and inactive. For `CCCCCCCCCC(=O)OC`, the Potency result was “inactive”.

Turning to `Cc1cccc(C(=O)O)c1`, the Potency result is “inactive”.

`CC(C)CC(C)(O)C#CC(C)(O)CC(C)C` (stereo not given): the Potency was 54.5 µM (active). In the case of `CCCCOCCOCCO`, the Potency entry is “inactive”.

Regarding `OC1CCCCCCCCCCC1`, the Potency entry is “inactive”. Turning to `CC(C(=O)O)c1cccc(C(=O)c2ccccc2)c1` (stereo not given), the Potency result was “inactive”. As to `CC(C)OC(=O)C(C)(C)Oc1ccc(C(=O)c2ccc(Cl)cc2)cc1`, the Potency is 24.3 µM (active).

As for `Nc1ccccc1N`, the Potency was 31.4 µM (active) and 10.3 µM (active).

Turning to `CN(C)c1nc(N(C)C)nc(N(C)C)n1`, the Potency result was “inactive”. On to `CCCCOCCOCCOCCO`, for which the Potency result was “inactive”. With `CC(=O)CC/C=C(\C)CCC=C(C)C`, the “activity, negative = cytotoxicity” value is 2.34% [at 95 µM] (inactive).

Regarding `Cc1cc2nc3c(=O)[nH]c(=O)nc-3n(C[C@H](O)[C@H](O)[C@H](O)CO)c2cc1C`, the Potency entry is “inactive”. Turning to `CC(C)OB(OC(C)C)OC(C)C`, the Potency entry was “inactive”. Still for that read-out and setting: the value for `c1ccc2cc(Nc3ccc(Nc4ccc5ccccc5c4)cc3)ccc2c1` was “inactive”; that for `OC(CCl)CCl` was “inactive”.

As to `COC(=O)CCC(=O)OC`, the “activity, negative = cytotoxicity” value is 3.66% [at 95 µM] (inactive).

For `O=C(/C=C/C=C/c1ccc2c(c1)OCO2)N1CCCCC1`, the Potency was 61.3 µM (active). On to `O=C(COc1ccc(Cl)cc1)N1CCN(Cc2ccc3c(c2)OCO3)CC1`, for which the Potency was 16.8 µM (active) and 54.5 µM (active). Regarding `Cc1cccc([N+](=O)[O-])c1C`, the Potency result was “inactive”. Still for that read-out and setting: in the case of `Cc1ncc[nH]1` it was “inactive”. With `CC(C)(C)NC(=O)[C@H]1CC[C@H]2[C@@H]3CC[C@H]4NC(=O)C=C[C@]4(C)[C@H]3CC[C@]12C`, the Potency result is “inactive and 60.4 µM (active) and 27.3 µM (active)”. As to `CCCCC(CC)COC(=O)c1ccc(N(C)C)cc1` (stereo not given), the Potency result is “inactive and 54.5 µM (active)”. As for `O=C=Nc1ccc(Cc2ccc(N=C=O)cc2)cc1`, the Potency was 10.7 µM (active) and inactive.

For the compound `O=Cc1ccccc1O`, the “activity, negative = cytotoxicity” value is 6.01% (inactive). As for `O=C(Nc1ccc([N+](=O)[O-])cc1Cl)c1cc(Cl)ccc1O`, the Potency was 473 nM (active) and 686 nM (active). On the same count and under the same terms, the value for `Nc1ncn([C@@H]2O[C@H](CO)[C@@H](O)[C@H]2O)c(=O)n1` was 1.88 µM (active) and 1.22 µM (active). The same measure, in the same setting: in the case of `O=C(c1ccc(OCCN2CCCCC2)cc1)c1c(-c2ccc(O)cc2)sc2cc(O)ccc12` it was 1.06 µM (active) and 612 nM (active) and 686 nM (active). As for `Cc1ccc(C)c(O)c1C`, the “activity, negative = cytotoxicity” value is 3.07% (inactive). Consider `C/C=C/C(=O)O`, for which the Potency result is “inactive”. Take `COC(=O)C1=C(C)NC(C)=C(C(=O)OCCN(C)Cc2ccccc2)C1c1cccc([N+](=O)[O-])c1` (stereo not given): the Potency was 11.9 µM (active) and 21.6 µM (active). `CCCCNS(=O)(=O)c1ccccc1`: the Potency result was “inactive”.

Turning to `CN(C)CCC=C1c2ccccc2CCc2ccccc21`, the Potency is 13.3 µM (active) and 30.6 µM (active).
